Results taken from PubChem BioAssay (Tox21).
Records with an inconclusive call do not appear. Calls of active or inactive are those of the source. Unless noted, calls come from the whole dose curve; as a rule, active = well fitted curve in the direction sought with a large enough effect in the repeat runs; inconclusive = weak or mixed curves; inactive = no such curve, though single readings can be large; an effect the other way counts as inactive or inconclusive.

Tests used:
[1] = qHTS assay to identify small molecule antagonists of the estrogen related receptor (ERR) signaling pathway from Tox21 library - cell viability counter screen (AID 1224834); note: nearly all actives have a fitted effect of over 30% in size
Outline: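 CellTiter-Fluor fluorescence measured; ERR cells; 17.5 h compound incubation at 37 C; 30 min reagent step.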

[2] = target: Luciferin 4-monooxygenase (Photinus pyralis) (UniProt P08659); test: qHTS assay to identify small molecule inhibitors of firefly luciferase (AID 1224835); note: nearly all actives have a fitted effect of over 25% in size
Luciferin 4-monooxygenase (Photinus pyralis), sequence (P08659 whole entry, looked up): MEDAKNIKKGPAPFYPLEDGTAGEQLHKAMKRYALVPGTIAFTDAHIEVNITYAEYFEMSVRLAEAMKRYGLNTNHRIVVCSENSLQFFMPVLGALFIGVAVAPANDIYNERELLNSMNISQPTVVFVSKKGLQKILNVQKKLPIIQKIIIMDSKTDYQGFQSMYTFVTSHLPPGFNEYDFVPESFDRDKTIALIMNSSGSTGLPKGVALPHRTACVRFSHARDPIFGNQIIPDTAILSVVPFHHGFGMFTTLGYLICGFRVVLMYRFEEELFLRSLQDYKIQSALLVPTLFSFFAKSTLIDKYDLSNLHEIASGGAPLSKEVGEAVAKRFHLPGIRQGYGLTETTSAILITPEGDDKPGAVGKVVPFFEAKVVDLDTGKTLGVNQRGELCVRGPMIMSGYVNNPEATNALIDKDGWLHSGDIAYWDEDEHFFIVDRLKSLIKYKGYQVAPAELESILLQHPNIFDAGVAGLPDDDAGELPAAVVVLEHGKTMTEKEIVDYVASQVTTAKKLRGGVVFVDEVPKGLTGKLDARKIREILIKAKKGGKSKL
Outline: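 Inhibition of purified Photinus luciferase is measured by luminescence. Substrate levels (D-luciferin, ATP) sit at their KM values. Each compound is tested in a concentration series.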

[3] = qHTS assay to identify small molecule agonists of the constitutive androstane receptor (CAR) signaling pathway - cell viability counter screen (AID 1224836); note: nearly all actives have a fitted effect of over 45% in size
Outline: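 HepG2 cells stably carrying hCAR and a CYP2B6-2.2kb reporter; 15-concentration compounds plus PK11195 (final 0.75 uM), 23 hr at 37 C/5% CO2. Viability read by CellTiter-Fluor fluorescence.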

[4] = qHTS assay to identify small molecule antagonists of the constitutive androstane receptor (CAR) signaling pathway - cell viability counter screen (AID 1224837); note: nearly all actives have a fitted effect of over 45% in size
Outline: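 Using CellTiter-Fluor, viability is scored in HepG2 cells stably carrying hCAR and a 2.2kb CYP2B6 reporter after 23 hr compound exposure across 15 concentrations, with CITCO present at 50 nM.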

[5] = target: Nuclear receptor subfamily 1 group I member 3 (Homo sapiens) (UniProt Q14994); test: qHTS assay to identify small molecule antagonists of the constitutive androstane receptor (CAR) signaling pathway (AID 1224838);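 note: HepG2 cells stably expressing hCAR with CYP2B6 luciferase reporter stimulated by CITCO; nearly all actives have a fitted effect of over 40% in size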
Nuclear receptor subfamily 1 group I member 3 (Homo sapiens), sequence (Q14994 whole entry, looked up): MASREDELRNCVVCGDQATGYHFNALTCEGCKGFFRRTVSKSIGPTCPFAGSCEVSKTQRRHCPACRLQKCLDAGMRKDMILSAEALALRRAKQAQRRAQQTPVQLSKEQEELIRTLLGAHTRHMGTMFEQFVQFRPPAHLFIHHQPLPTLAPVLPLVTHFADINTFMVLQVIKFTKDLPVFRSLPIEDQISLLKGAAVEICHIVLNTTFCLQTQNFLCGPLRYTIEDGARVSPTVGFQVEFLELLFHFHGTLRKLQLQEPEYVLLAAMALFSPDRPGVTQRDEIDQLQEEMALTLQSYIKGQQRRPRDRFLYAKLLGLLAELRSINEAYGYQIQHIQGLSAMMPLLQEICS
Outline: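 Reporter luminescence was quantified after 24 h exposure of hCAR/CYP2B6-2.2kb double-stable HepG2 cells to compounds at 15 concentrations in the presence of 50 nM CITCO final.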

[6] = target: Nuclear receptor subfamily 1 group I member 3 (Homo sapiens) (UniProt Q14994); test: qHTS assay to identify small molecule agonists of the constitutive androstane receptor (CAR) signaling pathway (AID 1224839);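 note: HepG2 cells stably carrying human CAR and a CYP2B6 luciferase reporter; nearly all actives have a fitted effect of over 15% in size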
Outline: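 HepG2 cells stably co-transfected with hCAR and a CYP2B6-2.2kb luciferase reporter; compounds at 15 concentrations with 0.75 uM PK11195 present. After 24 hr at 37 C, luciferase read by ONE-Glo luminescence.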

[7] = qHTS assay to identify small molecule antagonists of the estrogen related receptor signaling pathway with the pleiotropic PPARgamma coactivator (PGC) from Tox21 10K library - cell viability counter screen (AID 1224840; active = well fitted cell-killing curve with a large enough effect in the repeat runs, not every such curve was filed as active; note: nearly all actives have a fitted effect of over 40% in size)
Outline: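 Here the PGC/ERR cells serve as a cytotoxicity control: they are exposed to compounds for 17.5 hours at 37 C, and live-cell signal is quantified using CellTiter-Fluor fluorescence.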

[8] = qHTS assay to identify small molecule antagonists of the estrogen related receptor signaling pathway with the pleiotropic PPARgamma coactivator (PGC) from Tox21 10K library (AID 1224841; call rule not given here; note: actives are mostly falling curves and most rising ones were filed inactive; nearly all actives have a fitted effect of over 50% in size)
Outline: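 Each well held 2,000 PGC/ERR cells, pre-incubated six hours (37 C, 5% CO2). Test substances in DMSO were added by pin tool and left for 18 h at 37 C before luciferase detection by One-Glo.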

[9] = qHTS assay to identify small molecule agonists of the estrogen related receptor signaling pathway with the pleiotropic PPARgamma coactivator (PGC) from Tox21 10K library (AID 1224842); note: nearly all actives have a fitted effect of over 15% in size
Outline: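 Luminescence from One-Glo (30 min, room temperature) measured after PGC/ERR cells had 18 h at 37 C with pinned compound (23 nL in DMSO). Cells had been seeded at 2,000 per well and pre-incubated 6 h.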

[10] = target: Thyrotropin receptor (Homo sapiens) (UniProt P16473); test: qHTS assay to identify small molecule agonists of the thyroid stimulating hormone receptor (TSHR) signaling pathway (AID 1224843; calls by dose curve; note: nearly all actives have a fitted effect of over 45% in size)
Thyrotropin receptor (Homo sapiens), sequence (P16473 whole entry, looked up): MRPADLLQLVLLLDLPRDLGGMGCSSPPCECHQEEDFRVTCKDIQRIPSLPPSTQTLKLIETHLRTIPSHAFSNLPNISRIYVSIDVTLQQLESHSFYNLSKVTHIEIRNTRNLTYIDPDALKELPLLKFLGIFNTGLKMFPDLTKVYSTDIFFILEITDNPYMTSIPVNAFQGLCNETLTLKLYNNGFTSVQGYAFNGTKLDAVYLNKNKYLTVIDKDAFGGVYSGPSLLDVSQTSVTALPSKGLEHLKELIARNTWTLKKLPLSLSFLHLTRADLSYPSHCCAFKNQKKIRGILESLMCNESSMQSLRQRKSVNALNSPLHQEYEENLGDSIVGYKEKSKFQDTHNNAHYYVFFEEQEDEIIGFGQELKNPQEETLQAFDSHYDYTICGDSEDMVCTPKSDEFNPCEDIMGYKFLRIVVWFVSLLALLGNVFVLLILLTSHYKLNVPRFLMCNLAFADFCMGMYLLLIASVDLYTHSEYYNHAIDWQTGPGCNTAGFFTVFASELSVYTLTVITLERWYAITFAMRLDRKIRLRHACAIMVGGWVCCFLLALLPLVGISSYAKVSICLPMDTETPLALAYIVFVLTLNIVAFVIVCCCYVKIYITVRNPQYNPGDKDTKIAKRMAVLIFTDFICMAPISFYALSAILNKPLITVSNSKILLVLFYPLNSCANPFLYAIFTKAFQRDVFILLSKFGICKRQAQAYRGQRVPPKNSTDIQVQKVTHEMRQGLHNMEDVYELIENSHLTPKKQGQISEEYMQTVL
Outline: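 HEK293 cells stably bearing the thyrotropin receptor were plated at 800 cells/well and challenged with compound (30 min, RT). Accumulated cAMP was quantified via cAMP-d2 competing for cryptate-tagged antibody.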

[11] = qHTS assay to identify small molecule agonists of the hypoxia (HIF-1) signaling pathway - cell viability counter screen (AID 1224844; calls by dose curve; note: nearly all actives have a fitted effect of over 50% in size)
Outline: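 Multiplexed with the HRE beta-lactamase assay, this viability read used CellTiter-Glo luminescence (30 min, RT) on HRE-bla ME-180 cells treated 17 hrs with compounds in 0.5% dialyzed FBS medium.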

[12] = qHTS assay to identify small molecule agonists of H2AX (AID 1224845; active = well fitted activation curve with a large enough effect in the signal ratio in the repeat runs, not every such curve was filed as active; the % refers to the signal ratio)
Outline: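 Phospho-H2AX Ser139 measured by HTRF (ex 320 nm; em 665 and 620 nm) after 24 hr antibody incubation. Compounds, 15 concentrations, 0.76% DMSO, were applied to CHO-K1 cells for 3hr at 37C before lysis.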

[13] = qHTS assay to identify small molecule agonists of the hypoxia (HIF-1) signaling pathway (AID 1224846; active = well fitted activation curve with a large enough effect in the signal ratio in the repeat runs, not every such curve was filed as active; the % refers to the signal ratio)
Outline: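 Hypoxia-pathway activation was scored as increased beta-lactamase from an HRE-controlled reporter in ME-180 cells; plated at 2,000 cells per well with 0.5% dialyzed FBS, they were exposed 17 hrs to compounds and then given CCF4-AM.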

[14] = qHTS assay to identify small molecule agonists of H2AX - cell viability counter screen (AID 1224847; calls by dose curve;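 note: wild-type CHO-K1 cells; top concentration of the series differs between compounds; nearly all actives have a fitted effect of over 30% in size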)
Outline: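 CHO-K1 cells plated overnight at 37C, then exposed 3 h at 37C to compounds at 15 concentrations (0.76% DMSO final). Viability by CellTiter-Glo luminescence after 30 min at room temperature.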

[15] = qHTS assay to identify small molecule agonists of the estrogen related receptor (ERR) signaling pathway from Tox21 library (AID 1224849; calls by dose curve; note: nearly all actives have a fitted effect of over 15% in size); details: ERR reporter cell line, ONE-Glo luciferase, 18 h; at 92.4 µM (top of the series) unless noted
Outline: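 Six hours post-seeding at 37 C/5% CO2, ERR cells receive DMSO-solubilised compounds; after 18 h at 37 C, ONE-Glo reagent is applied and luminescence recorded.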

[16] = qHTS RealTime-Glo MT Cell Viability Assay in HepG2 cells - 24 hour (AID 1224867); note: nearly all actives have a fitted effect of over 50% in size
Outline: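 HepG2 suspension premixed with RealTime-Glo reagents is plated at 600 cells per well and left 5 h at 37 C/5% CO2. Compounds in DMSO then go in, and bioluminescence reflecting viable cell number is recorded over 40 h.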

[17] = qHTS RealTime-Glo MT Cell Viability Assay in HEK293 cells - 32 hour (AID 1224868); note: top concentration of the series differs between compounds; nearly all actives have a fitted effect of over 50% in size
Outline: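 Reads taken at 0, 8, 16, 24, 32 and 40 h from the same wells. HEK293 cells (600/well) carried RealTime-Glo reagents from seeding, with compound added after a 5 h settle at 37 C.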

[18] = A CellTox Green Cytotoxicity Assay to monitor cytotoxicity in HEK293 cells - 0 hour (AID 1224869); note: nearly all actives have a fitted effect of over 50% in size
Outline: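 Seeding of HEK293 cells together with cytotoxicity dye preceded a 5 h incubation at 37 C/5% CO2. Test compounds in DMSO were then added and fluorescence monitored across 40 h.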

[19] = qHTS assay to identify small molecule antagonists of the estrogen related receptor (ERR) signaling pathway from Tox21 library (AID 1224848); note: nearly all actives have a fitted effect of over 50% in size
Outline: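 Reading was by luminescence 30 min after ONE-Glo addition. Before that, ERR cells at 2,000 per well had rested 6 h at 37 C/5% CO2 and then received pin-tooled compounds in DMSO for 18 h at 37 C.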
% is set by controls: 0 for no effect and ±100 for the full control effect.

O=C(O)COc1nn(Cc2ccccc2)c2ccccc12
inactive: Potency [1] | Potency [2] | Potency [3] | Potency [4] | Potency [5] | Potency [6] | Potency [7] | Potency [8] | outcome [9] | Potency [10] | Potency [11] | outcome [12] | outcome [13] | Potency [14] | activity change, positive = activation [15] 0.25% [at 42.5 µM] | Potency [16] | Potency [17] | Potency [18]

N[C@H]1CN(c2c(F)cc3c(=O)c(C(=O)O)cn(C4C[C@H]4F)c3c2Cl)CC12CC2 (stereo not given in full)
inactive: Potency [1] | Potency [2] | Potency [3] | Potency [4] | Potency [5] | Potency [6] | Potency [7] | Potency [8] | outcome [9] | Potency [10] | Potency [11] | outcome [12] | outcome [13] | Potency [14] | Potency [19] | activity change, positive = activation [15] 5.03% [at 42.5 µM] | Potency [16] | Potency [18]

CCO[Si](CCC1CCC2OC2C1)(OCC)OCC (stereo not given)
inactive: Potency [1] | Potency [2] | Potency [3] | Potency [4] | Potency [5] | Potency [6] | Potency [7] | Potency [8] | outcome [9] | Potency [10] | Potency [11] | outcome [12] | outcome [13] | Potency [14] | activity change, positive = activation [15] 3.88% | Potency [16] | Potency [17] | Potency [18]

Cc1c(NC(C)C)c(=O)n(-c2ccccc2)n1C
inactive: Potency [1] | Potency [2] | Potency [3] | Potency [4] | Potency [5] | Potency [6] | Potency [7] | Potency [8] | outcome [9] | Potency [10] | Potency [11] | outcome [12] | outcome [13] | Potency [14] | activity change, positive = activation [15] 0.236% [at 42.5 µM] | Potency [16] | Potency [17] | Potency [18]

O=C(c1ccccc1)C1CCCCC1
inactive: Potency [1] | Potency [2] | Potency [3] | Potency [4] | Potency [5] | Potency [6] | Potency [7] | Potency [8] | outcome [9] | Potency [10] | Potency [11] | outcome [12] | outcome [13] | Potency [14] | activity change, positive = activation [15] 3.6% | Potency [16] | Potency [17] | Potency [18]

CC/C=C\CCOC(C)=O
inactive: Potency [1] | Potency [2] | Potency [3] | Potency [4] | Potency [5] | Potency [6] | Potency [7] | Potency [8] | outcome [9] | Potency [10] | Potency [11] | outcome [12] | outcome [13] | Potency [14] | activity change, positive = activation [15] 8.11% | Potency [16] | Potency [18]

C=CCOCC(CC)(CO)COCC=C
inactive: Potency [1] | Potency [2] | Potency [3] | Potency [4] | Potency [5] | Potency [6] | Potency [7] | Potency [8] | Potency [10] | Potency [11] | outcome [12] | outcome [13] | Potency [14] | Potency [19] | activity change, positive = activation [15] 4.88% | Potency [16] | Potency [17] | Potency [18]
